MITF primary – blocks human microphthalmia-associated transcription factor | inhibition, % at 2.6 µM | hit rate 0.91% among 650,000 | AlphaScreen MITF homodimerization, bead proximity signal | AID 1259374; in the data active = inhibition above about 50%;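 also: 0% = vehicle wells with protein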
Target sequence (O75030 whole entry, looked up): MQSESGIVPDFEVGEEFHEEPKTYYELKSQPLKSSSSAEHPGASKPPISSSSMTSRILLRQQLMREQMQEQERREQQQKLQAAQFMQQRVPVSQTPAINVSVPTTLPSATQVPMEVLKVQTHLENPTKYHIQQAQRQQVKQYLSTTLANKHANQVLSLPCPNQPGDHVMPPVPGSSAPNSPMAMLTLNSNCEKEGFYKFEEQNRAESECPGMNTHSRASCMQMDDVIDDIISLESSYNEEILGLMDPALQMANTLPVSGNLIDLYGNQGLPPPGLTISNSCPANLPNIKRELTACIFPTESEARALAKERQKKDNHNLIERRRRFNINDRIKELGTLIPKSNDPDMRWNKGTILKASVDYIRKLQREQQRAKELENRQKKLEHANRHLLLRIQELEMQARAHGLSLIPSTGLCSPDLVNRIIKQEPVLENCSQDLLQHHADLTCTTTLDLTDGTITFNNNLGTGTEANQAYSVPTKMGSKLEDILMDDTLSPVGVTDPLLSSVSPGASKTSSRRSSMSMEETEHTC
TEAD-YAP block – TEAD-YAP interaction inhibition; HEK-TIYL cells, TEAD-Gal4/YAP UAS-luciferase luminescence; inhibition, % at 9.12 µM; hit rate 1.4% among 640,000; AID 1259422; in the data active = inhibition above about 32%;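 also: 0% = median of test compound wells and 100% = reference inhibitor wells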
FBW7 act – human FBW7 E3 ligase activation, primary screen. hit rate 0.13% among 650,000. AlphaScreen FBW7–phospho-cyclin E peptide binding, activator screen. Q969H0. normalized activity (activation), % at 26.1 µM; in the data active = normalized activity above about 1.9%;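 also: purified mutant Fbw7 with reduced substrate affinity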
GPR151 ag – human GPR151 activation; Q8TDV0; PathHunter beta-arrestin GPR151 cells, luminescence; AID 1508602; activation, % at 11.2 µM; hit rate 1% among 650,000; in the data active = activation above about 4.9%;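 also: 0% = median of compound wells and 100% = cells with positive control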
GPR151 conf act – confirmation of human GPR151 activators | 6,700 tested, under 10 active | AID 1508609 | activation, % at 11.2 µM | shares compounds with GPR151 ag | GPR151 PathHunter beta-arrestin cells, luminescence, 90 min; % of EA-reagent control over plate median;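 active = mean percent activation across replicates above the confirmation screen cutoff of 4.91%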
GPR119 ag – activates human GPR119 in a GPR151 counter-screen; hit rate 0.3% among 6,700; activation, % at 11.2 µM; shares compounds with GPR151 ag; GPR119 PathHunter beta-arrestin cells, luminescence, 90 min; 0 = compound-well median, 100 = enzyme-acceptor control;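 active = mean percent activation in the counterscreen above 29.09%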;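 also: counterscreen on off-target GPR119 to flag nonselective hits from the GPR151 activator screen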
Starred values were filed as active, the others as inactive. A selection: hits, their analogues and other compounds. The true share with any hit is near 3.4%.

Screening CCn1c(SCC(=O)Nc2cc(OC)cc(OC)c2)nnc1-c1cccs1 returned MITF primary -1, TEAD-YAP block 18, FBW7 act 1, GPR151 ag 5.5*, GPR151 conf act 0 and GPR119 ag 0.
Cc1ccc(C2/C(=C(\O)c3ccc(Cl)cc3)C(=O)C(=O)N2c2ncc(S(=O)(=O)c3ccc([N+](=O)[O-])cc3)s2)cc1 (centres undefined) was read as MITF primary -3, TEAD-YAP block -6, FBW7 act 0 and GPR151 ag 0.
`CCCCC[C@H](O)/C=C/[C@H]1C(=O)C[C@H](O)[C@@H]1C/C=C\CCCC(=O)NC(CO)CO` gave MITF primary -8 and GPR151 ag 3.
O=C1C(c2ccc(F)cc2)N(C2CCCCCCC2)C(=O)CN1C1CCCCCC1 (centres undefined) was read as MITF primary 4, TEAD-YAP block -4, FBW7 act 1, GPR151 ag 8.2*, GPR151 conf act -1 and GPR119 ag 0.
`O=C(CCSCc1ccccc1F)N1CCN(c2ccccc2)CC1` gave MITF primary 19, TEAD-YAP block 3, FBW7 act 0 and GPR151 ag 0.
Screening CC(=O)Nc1ccc(S(=O)(=O)NCCNC(=O)c2ccccc2F)cc1 returned MITF primary 4, TEAD-YAP block -9, FBW7 act 0, GPR151 ag 6.3*, GPR151 conf act -2 and GPR119 ag -13.
O=C(CNC(=O)c1ccc([N+](=O)[O-])cc1)N/N=C/c1ccc(F)cc1 was read as MITF primary -13, TEAD-YAP block 0, FBW7 act 0 and GPR151 ag 0.
COc1ccc2[nH]c3c(=O)n(CCCC(=O)Nc4ccccc4)c(=S)[nH]c3c2c1 was read as MITF primary -1, TEAD-YAP block 3, FBW7 act 0, GPR151 ag 7.7*, GPR151 conf act -1 and GPR119 ag -7.
COCCNC(=O)c1sc2ncnc(N3CCc4ccccc4C3)c2c1C was read as MITF primary 0, TEAD-YAP block -3, FBW7 act 0, GPR151 ag 5.3*, GPR151 conf act -1 and GPR119 ag 0.
CC(=O)c1ccc(-c2cc(F)cc3c2OC(CNC(=O)CN(C)C)C3)s1 (centres undefined) was read as MITF primary 2, TEAD-YAP block 4, FBW7 act 0, GPR151 ag 5.6*, GPR151 conf act -1 and GPR119 ag 2.
For CCCCOC(=O)c1ccc(N2C(=O)c3ccc(C(=O)OCC(=O)c4ccc(Br)cc4)cc3C2=O)cc1 the results were MITF primary -9, TEAD-YAP block -2, FBW7 act 0 and GPR151 ag -1.
For O=C1Nc2cc(C(=O)N3CCN(c4cccc(Cl)c4)CC3)ccc2Sc2ccccc21 the results were MITF primary -15, TEAD-YAP block 4, FBW7 act 0 and GPR151 ag 1.
Screening Cc1ccccc1CN1CCC(N2CCCC2)CC1 returned MITF primary 47, TEAD-YAP block -1, FBW7 act 0 and GPR151 ag -1.
COc1ccccc1Nc1nc(-c2sc(C)nc2C)cs1 was read as MITF primary 18, TEAD-YAP block -50, FBW7 act 0 and GPR151 ag 1.
For c1ccc(-c2nnc(-c3ccccc3)c3nocc23)cc1 the results were MITF primary 10, TEAD-YAP block -58, FBW7 act 0 and GPR151 ag 0.
For NC(=O)c1ccccc1NC(=O)CCn1c(=S)oc2ccccc21 the results were MITF primary 15, TEAD-YAP block -1, FBW7 act 0, GPR151 ag 7.8*, GPR151 conf act -1 and GPR119 ag -3.
`OC(COc1ccc(Cl)cc1Cl)CN1CCCC1` (centres undefined) gave MITF primary -5, TEAD-YAP block -4, FBW7 act 0 and GPR151 ag -1.
For C/C(=N\NC(=O)c1ccc(CN2c3cccc4cccc(c34)S2(=O)=O)cc1)c1ccco1 the results were MITF primary 4, TEAD-YAP block -2, FBW7 act 0 and GPR151 ag 2.
Screening COc1ccc(S(=O)(=O)Nc2cccc([N+](=O)[O-])c2)c(Cl)c1Cl returned MITF primary -3, TEAD-YAP block 13, FBW7 act 0, GPR151 ag 5.2*, GPR151 conf act -1 and GPR119 ag -4.
`COc1cc(OC)nc(Oc2cccc(C)c2/C=N/NC(=O)c2ccccn2)n1` gave MITF primary 14, TEAD-YAP block -45, FBW7 act 0, GPR151 ag 6.0*, GPR151 conf act -1 and GPR119 ag -11.
`CC(C)=CC(=O)Nc1ccc(S(=O)(=O)Nc2nccs2)cc1` gave MITF primary 15, TEAD-YAP block 2, FBW7 act 1 and GPR151 ag -2.
For Cc1ccc(NC(=O)C2C3C=CC4(O3)C2C(=O)N(CCCN(C)Cc2ccccc2)C4C(=O)NC2CCCC(C)C2C)cc1Cl (centres undefined) the results were MITF primary 5, TEAD-YAP block 3, FBW7 act 0 and GPR151 ag 1.
Screening Cc1nc(NCCC2=CCCCC2)c2c3c(sc2n1)CCC3 returned MITF primary -6, TEAD-YAP block 4, FBW7 act 0 and GPR151 ag -1.
For Cc1ccccc1OCCOCCNC(C)C the results were MITF primary 48, TEAD-YAP block 7, FBW7 act 0 and GPR151 ag 0.
Screening Cc1ccc(C(=O)c2cc(Cl)cc(NC(=O)c3cc(Cl)cc(Br)c3O)c2Cl)cc1 returned MITF primary 19, TEAD-YAP block 4, FBW7 act 0 and GPR151 ag 0.
Screening COc1cccc(CNC(=O)CSc2nc3c(oc4ccccc43)c(=O)n2CCCOC(C)C)c1 returned MITF primary 2, TEAD-YAP block 1, FBW7 act 0, GPR151 ag 6.5*, GPR151 conf act -1 and GPR119 ag -13.
Screening CCOc1cc(C2C(C(=O)N3CCCCC3)=C(C)NC3=C2C(=O)CCC3)cc(Br)c1OC (centres undefined) returned MITF primary 5, TEAD-YAP block 12, FBW7 act 0, GPR151 ag 4.9*, GPR151 conf act 0 and GPR119 ag 6.
Screening CNc1cc(N2CCN(S(=O)(=O)c3ccc4c(c3)CCCC4)CC2)ccc1[N+](=O)[O-] returned MITF primary -5, TEAD-YAP block 4, FBW7 act 0, GPR151 ag 13*, GPR151 conf act -1 and GPR119 ag 0.
CCCOc1ccc(NC(=O)CC2C(=O)N(c3ccc(Cl)cc3)C(=S)N2Cc2ccncc2)cc1 (centres undefined) was read as MITF primary 4, TEAD-YAP block 1, FBW7 act 0, GPR151 ag 6.3*, GPR151 conf act 2 and GPR119 ag -6.
Screening CCN1CCN(Cc2nnnn2Cc2ccco2)CC1 returned MITF primary 10, TEAD-YAP block 17, FBW7 act 0 and GPR151 ag -1.
